An excerpt weighted towards active compounds, which were near 3.4% of everything screened.
HTT cytoprotect: qHTS Multiplex Assay to Identify Dual Action Probes in a Cell Model of Huntington: Cytoprotection (ATP); Potency, µM (series often up to 56.4 µM), for the others: cytoprotection (ATP increase), hits mostly activators; 230,000 compounds, 0.14% hits; AID 1471, 2008; PC12 HTT-Q103 induced, cytoprotection, ATP luminescence, 40 h; also: potency is read from the fitted curve at half-maximal effect; % of control where 0% means no effect; nearly all actives have a fitted effect of over 45% in size
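ATP quantification (ATPlite) reports survival of PC12 cells in which tebufenozide, 100 nM final, switches on Htt exon 1 with 103 glutamines linked to GFP; compounds are titrated.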
NPSR antagonist: qHTS Assay for Antagonists of the Neuropeptide S Receptor: cAMP Signal Transduction. CHO-NPSR cells, cAMP TR-FRET, antagonist mode. Potency, µM (highest dose often 38.3 µM), for the others: at the top dose activity change, negative = inhibition, most hits filed as inhibitors. 220,000 compounds, 1% hits. AID 1461, 2008; also: potency is read from the fitted curve at half-maximal effect; % is scaled to controls: 0 for no effect and ±100 for the full control effect; nearly all actives have a fitted effect of over 50% in size
Target sequence (Q6W5P4 whole entry, looked up): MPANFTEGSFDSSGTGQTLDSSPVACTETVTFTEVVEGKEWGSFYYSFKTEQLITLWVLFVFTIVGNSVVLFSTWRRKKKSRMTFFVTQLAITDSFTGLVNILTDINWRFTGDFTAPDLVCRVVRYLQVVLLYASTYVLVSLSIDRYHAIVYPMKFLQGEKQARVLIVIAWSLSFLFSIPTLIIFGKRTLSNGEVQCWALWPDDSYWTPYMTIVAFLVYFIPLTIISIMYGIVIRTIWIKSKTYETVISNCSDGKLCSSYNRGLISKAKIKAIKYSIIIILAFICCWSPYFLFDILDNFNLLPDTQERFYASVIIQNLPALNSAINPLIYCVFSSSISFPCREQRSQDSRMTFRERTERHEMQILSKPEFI
PNC inhibitor: High Content Assay for Compounds that inhibit the Assembly of the Perinucleolar Compartment; PC3M PTB-GFP, PNC prevalence imaging, 16 h; active compounds read low; activity change (PNC), negative = inhibition, % at 10 µM; 140,000 compounds, 3.1% hits; AID 2417, 2010;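 active = readout at or below -70, meaning at least 70% loss of cells showing the perinucleolar compartment, a nuclear body marking cancer cells; inconclusive = readout between -30 and a set limit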;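 also: plate controls were DMSO wells for no effect and camptothecin positive control wells for full effect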
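PC3M cells stably expressing PTB-GFP, 750–1000 cells/well, treated 16 h at 37 °C with compound (23 nl of library stock), in duplicate. After paraformaldehyde fixation and Hoechst stain, imaged at 20x; PNC prevalence scored by image analysis.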
HTT aggregate: qHTS Multiplex Assay to Identify Dual Action Probes in a Cell Model of Huntington: Aggregate Formation (GFP); 220,000 compounds, 1.1% hits; Potency, µM (highest dose often 46.1 µM), for the others: at the top dose activity change, negative = inhibition, most hits filed as inhibitors; PC12 HttQ103-GFP aggregates, Acumen cytometry, 40 h; also: potency is read from the fitted curve at half-maximal effect; % is scaled to controls: 0 for no effect and ±100 for the full control effect; nearly all actives have a fitted effect of over 60% in size
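Compounds (qHTS titration) were added to PC12 cells expressing an ecdysone-driven HTT exon 1 Q103–GFP fusion after induction with 100 nM tebufenozide. Aggregate formation was measured as GFP objects in cell lysates.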
IMPase inh: qHTS Assay for Identifying the Cell-Membrane Permeable IMPase Inhibitors. 120,000 tested, under 10 active. inhibition (IP1 accumulation), % at 46.1 µM. CHO-M1 cells, IP1 accumulation, HTRF TR-FRET ratio. AID 901, 2007; active = well fitted curve in the direction sought with a large enough effect in the signal ratio, not every such curve was filed as active; inconclusive = small, poorly fitted or top-dose-only effect, or a change in a side signal; inactive = no such curve, though single readings can be large or run the other way; the % refers to the signal ratio;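 also: cells stimulated with carbachol in lithium chloride buffer; plate controls were DMSO basal wells for no effect and reference inhibitor wells for full effect; higher means more IMPase inhibition seen as more IP1 and lower FRET ratio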
Target sequence (P97697 whole entry, looked up): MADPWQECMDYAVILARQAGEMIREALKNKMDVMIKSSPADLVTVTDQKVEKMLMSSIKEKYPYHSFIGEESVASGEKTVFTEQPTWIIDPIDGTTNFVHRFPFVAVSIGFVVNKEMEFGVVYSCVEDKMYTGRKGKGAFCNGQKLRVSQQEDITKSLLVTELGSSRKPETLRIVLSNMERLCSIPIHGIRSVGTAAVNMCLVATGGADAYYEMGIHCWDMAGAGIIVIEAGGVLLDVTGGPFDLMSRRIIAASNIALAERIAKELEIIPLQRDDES
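Measured: the HTRF emission ratio (665/620 nm) plus the 620 nm donor channel, each fitted to the Hill equation to give AC50. Cells were CHO-M1 given compounds up to 46 uM and a 30 min carbachol stimulation at 37C.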
IMPase Li cell: qHTS Assay for Identifying the Cell-Membrane Permeable IMPase Inhibitors: Potentiation with Lithium | 210,000 compounds, 0.35% hits | CHO-M1 cells, IP1 TR-FRET (IP-One), carbachol + lithium | Potency, µM (series often up to 59.4 µM), without a hit: top-dose activity, negative = IMPase inhibition, hits mostly inhibitors | AID 1457, 2008;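 also: IP1 builds up when IMPase is blocked and the TR-FRET signal falls; potency is read from the fitted curve at half-maximal effect; plate controls were basal vehicle for no effect and high inhibitor control for full effect; nearly all actives have a fitted effect of over 50% in size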
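Lithium-sensitised IP1 accumulation assay; M1-expressing CHO cells treated 30 min at 37C with compound. Competitive antibody detection by time-resolved FRET followed a 10 min room-temperature lysis step.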
The depositor's hits bear a star; ? = inconclusive; nt = no result shown; ! = not active in a repeat; [ ] = another dose, or the depositor's remark. Unless noted, calls follow the shape of the dose curve; as a rule, active = well fitted curve in the direction sought with a large enough effect; inconclusive = small, poorly fitted or top-dose-only effect, or another doubt; inactive = no such curve, though single readings can be large; an effect the other way counts as inactive or inconclusive.

SMILES | HTT cytoprotect | NPSR antagonist | PNC inhibitor | HTT aggregate | IMPase inh | IMPase Li cell
Cc1ccc(NC(=S)N(CCN(C)C)Cc2cc3cc(C)cc(C)c3[nH]c2=O)cc1 | 10%[10 µM] | -41% | -116* | ? | nt | 2%
Cc1nn(-c2ccccc2)c(C)c1/C=C/C(=O)OCC(=O)Nc1ncc(C(F)(F)F)cc1Cl | nt | 1% | -113* | -9% | nt | 15%
O=S(=O)(Nc1cccnc1)c1ccc(C2CCCCC2)cc1 | 7%[10 µM] | -10%[46.1 µM] | 36 | 2.8µM* | 7 | 35%[38.3 µM]
N#Cc1ccccc1S(=O)(=O)Nc1ccc2c(c1)C(=O)OC2 | 0%[10 µM] | -3% | nt | 8%[9.22 µM] | nt | nt
O=C(NC1CCCCC1NC(=O)c1ccco1)c1ccco1 (stereo not drawn) | -4%[10 µM] | -1%[46.1 µM] | -85* | -14% | 9 | 7%
O=S(=O)(NCCc1ccc2c(c1)OCCO2)c1cccs1 | -3%[10 µM] | 1%[46.1 µM] | -81* | -22% | 17 | -9%
O=C1NC(c2ccccc2)C(C(=O)c2cccs2)=C1O (stereo not drawn) | 6% | 14%[46.1 µM] | -107* | ? | ? | -17%[38.3 µM]
CCOc1ccc(Cn2c3ccc(OC)cc3c3nc4ccccc4nc32)cc1 | nt | -4% | -89* | 8% | nt | 6%
CCC(C(=O)Nc1cnccn1)c1ccccc1 (stereo not drawn) | 1%[10 µM] | 7%[46.1 µM] | ? | -14% | 1 | 2%[38.3 µM]
CC(=O)O[C@H]1C2=C(C(=O)[C@H]3O[C@@H]31)[C@@H]1[C@@H]3[C@@H](C)OC=C4[C@H](O)[C@H]5O[C@@H]5C(=O)[C@]43C2O[C@H]1C | -5%[10 µM] | nt | nt | nt | nt | nt
COc1ccc(N2C(=O)c3ccccc3C2=O)cc1 | 8%[10 µM] | 7% | nt | 12%[9.22 µM] | nt | 8%
CCOC(=O)c1cnc(-n2nc(C)cc2C)nc1NCCc1ccccc1 | -70% | 13µM* | ? | 13µM* | -5 | 15%[38.3 µM]
CC(=O)Nc1nc(C)c(C(C)=O)s1 | -9% | 5%[46.1 µM] | 30 | -8% | -13 | 28%[38.3 µM]
O=S1(=O)Nc2c(ccc3cccnc23)-c2ccccc21 | -19%[0.074 µM] | 3.2µM* | -8 | ? | 5 | 11%[38.3 µM]
COc1cc(-c2nc3ccccc3s2)ccc1O | -44% | 0%[46.1 µM] | 10 | -9% | ? | -8%[38.3 µM]
Cc1ccc(-c2cc(C(=O)Nc3cc(C)ccc3C)[nH]n2)c(O)c1 | 1%[10 µM] | -3% | -84* | 0% | 0 | 1%
COc1ccc(N2C(=O)C3C(c4ccc(C(=O)O)cc4)NC(Cc4ccccc4)(C(=O)O)C3C2=O)c([N+](=O)[O-])c1 (stereo not drawn) | -9%[10 µM] | 14% | nt | 6% | nt | 0%
CCC(=O)Nn1cnc2c(c1=O)C1(CCCCC1)Cc1ccccc1-2 | 8% | ? | -106* | 4% | -7 | 39%[38.3 µM]
O=C(NC[C@H](O)c1ccccc1)c1ccccc1 | 6% | nt | nt | nt | nt | 0%
CCCn1c(=O)c2c(nc(Br)n2CCC)n(C)c1=O | -3% | -5%[46.1 µM] | 13 | -23% | 0 | 4%[38.3 µM]
COc1ccc(OC)c(NC(=O)CS(=O)(=O)c2ccccc2)c1 | -4% | -8%[46.1 µM] | -4 | -5% | -16 | 20%[38.3 µM]
COc1ccc(N2C(=O)C(Cl)=C(N(CCO)Cc3ccccc3)C2=O)cc1 | -8%[10 µM] | -14%[46.1 µM] | -125* | 4% | 2 | -8%[38.3 µM]
N=C1N(/N=C/c2ccccc2)C(=Nc2ccccc2)C(=S)N1c1ccccc1 | 1%[10 µM] | -18%[46.1 µM] | -100* | 5% | -3 | 11%
C=CCc1cccc2cc(C(=O)NC3=C(C#N)CCC3)c(=O)oc12 | 32%[10 µM] | -16%[46.1 µM] | -124* | -24% | 6[1.84 µM] | 34%[38.3 µM]
C/C(=N/Nc1nc(-c2ccccc2)cc(-c2ccccc2)n1)c1ccc(N)cc1 | -24%[10 µM] | -21%[46.1 µM] | -3 | 15% | 1 | 13%
SMILES | HTT cytoprotect | NPSR antagonist | PNC inhibitor | HTT aggregate | IMPase inh | IMPase Li cell
Cc1c(C(=O)N2CCOCC2)[nH]c2c1C(=O)CC(c1ccccc1Cl)C2 (stereo not drawn) | -21% | 4%[46.1 µM] | -84* | ? | 7 | 29%[38.3 µM]
Cc1cccc(NC(=O)c2cc([N+](=O)[O-])ccc2N2CCCCC2)n1 | nt | 10µM* | nt | -11% | nt | 12%
OC1CCCCC1 | -1% | nt | nt | nt | nt | -10%
O=C(Oc1ccc(/C=N/NC(=O)c2ccccc2O)cc1)c1ccccc1 | -7% | -11%[46.1 µM] | ? | -18% | 2 | 18%[38.3 µM]
CC[C@H]1C2=C3C(CC[C@H]4C(OCc5ccc(F)cc5C(F)(F)F)OC[C@](C)([C@@H]34)N(C(=O)OC(C)(C)C)C2)C(COC(C)=O)C1COC(C)=O (stereo partly drawn) | 14% | nt | nt | nt | nt | 4%
COc1ccc(/C=C2/CCc3ccccc3C2=O)cc1CN1CCOCC1 | nt | 10% | 34 | 0% | nt | 1%
N=C1S/C(=C\c2ccco2)C(=O)N1c1nccs1 | -81% | 6.3µM* | nt | -31% | nt | 2%
Nc1c(C(=O)Nc2ccc(F)cc2)sc2nc(-c3cccs3)cc(C(F)(F)F)c12 | nt | nt | nt | nt | -13 | nt
CCCCCCCCCCCCCCC[C@@H](O)[C@H](CO)NC(C)=O | -10% | nt | nt | nt | nt | -10%
Cn1c(=O)oc2cc(S(=O)(=O)N3CCCC(C(=O)N4CC=C(c5ccccc5)CC4)C3)ccc21 (stereo not drawn) | -24% | -8%[46.1 µM] | ? | 11µM* | 10 | 15%[38.3 µM]
CCCCCCOc1ccc(C(=N)N(CCCC)CCCC)c2ccccc12 | -99% | nt | nt | ? | nt | nt
Cc1nc2ccccn2c1C(=O)NC1CCCCC1 | -1% | -3%[46.1 µM] | -105* | -15% | -3 | 6%[38.3 µM]
CC(C)c1ccc(OCC(=O)Nc2ccc(S(=O)(=O)Nc3ncccn3)cc2)cc1 | nt | nt | nt | nt | -4 | nt
Nn1c(SCC(=O)Nc2ccc3c(c2)OCO3)nnc1-c1ccncc1 | -15% | -9%[46.1 µM] | 34 | ? | ? | -11%[38.3 µM]
Cc1c(=O)n(OCc2ccccc2)c2ccccc2[n+]1[O-] | -5%[10 µM] | 16%[7.67 µM] | 5 | -8% | 1 | 4%[38.3 µM]
COC(=O)COc1ccc(S(=O)(=O)Nc2ccc(C(N)=O)cc2)cc1C | -5% | -5%[46.1 µM] | -21 | ? | -4 | 2%[38.3 µM]
Cc1c(-c2cccc(Cl)c2)nc2ccccc2c1C(=O)OCC(=O)Nc1ccc2c(c1)OCO2 | 6%[0.074 µM] | -54% | 5 | -1% | nt | -3%
O=C(N/N=C/c1sc2ccccc2c1O)c1cccc2ccccc12 | -87%[10 µM] | -7% | ? | 1.4µM* | nt | 2%
COC(=O)CC(=O)Cc1nc(N)nc(Nc2ccc(C)c(C)c2)n1 | 7%[10 µM] | 0%[46.1 µM] | -100* | 13% | 2 | -18%
Cc1ccc(Cn2ccc(NC(=O)c3cc(-c4ccccc4)on3)n2)cc1 | -3% | -18%[46.1 µM] | 11 | 15% | 12 | 17%[38.3 µM]
O=C(Nc1ccccc1Cl)N1CCn2c(nc3ccccc32)C1 | -7% | -4%[46.1 µM] | -111* | 12%[9.22 µM] | 5 | -17%[38.3 µM]
CC(=O)Nc1ccc(S(=O)(=O)NCC(=O)OCC(=O)N2CCCc3ccccc32)cc1 | -26%[10 µM] | 12% | -100* | 2% | nt | 0%
